Source: PubChem BioAssay
Results filed as inconclusive are left out. Active and inactive are the calls of the source.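 Rule for the calls, unless noted: active = GFP response above 150% of the DMSO control; inconclusive = Fewer than 70 cells counted for a yeast strain; inactive = the rest.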

Columns and labels:
[1] = rapamycin-like changes in RPL19A-GFP expression – cell-based, S. cerevisiae, multiplex flow cytometry, primary screen (AID 1862; in the data active = percent of DMSO control GFP below about 86%;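 note: lower values mimic rapamycin by blocking the RPL19A rise seen in DMSO cells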); conditions: S. cerevisiae RPL19A-GFP strain, flow cytometry fluorescence, 3 h; at 10 µM; stronger effect = lower value
[2] = TOR pathway GLN3 branch reporter MEP2-GFP changes – S. cerevisiae, multiplex flow cytometry, primary screen (AID 1867;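 active = GFP response, as percent of the DMSO control, above the screen-wide mean plus 3 SD, about 139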;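 note: median GFP channel fluorescence of barcode-gated MEP2-GFP cells measured by flow cytometry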); conditions: S. cerevisiae MEP2-GFP strain, 3 h, at 10 µM, stronger effect = higher value, 100% means same as DMSO wells
[3] = TOR pathway RTG branch CIT2 reporter changes – S. cerevisiae, GFP fusion, multiplex flow cytometry, primary screen (AID 1870;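 active = percent response above a set limit, the screen-wide mean plus 3 SD, cut at about 130% in these data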;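 note: barcoded CIT2-GFP strain pooled with four other GFP strains with rapamycin as positive control; median GFP fluorescence per well over plate mean of DMSO wells so 100% = DMSO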); conditions: S. cerevisiae CIT2-GFP expression, 3 h, at 10 µM, stronger effect = higher value
[4] = TOR pathway LAP4-GFP level changes – S. cerevisiae, multiplex flow cytometry, primary screen (AID 1873;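 active = GFP signal, as percent of the solvent control, above the screen mean plus 3 SD, about 149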); conditions: S. cerevisiae LAP4-GFP expression, 3 h, at 10 µM, stronger effect = higher value
[5] = yeast AGP1-GFP level changes, GLN3 branch – cell-based, multiplex flow cytometry, S. cerevisiae, primary screen (AID 1887;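 active = GFP signal above the screen-wide mean plus 3 SD, that is over about 124.5% of the solvent control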;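 note: AGP1-GFP fusion strain of S. cerevisiae within a five-strain barcoded multiplex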); conditions: 3 h, at 10 µM, stronger effect = higher value
[6] = hit retest on RPL19A-GFP reporter strain – cell-based, S. cerevisiae, flow cytometry, cherry picks, mother/daughter gates, confirmation (AID 2270;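 active = GFP response below 50% of the DMSO control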); conditions: 3 h, at 10 µM, stronger effect = lower value, 100 = same GFP as DMSO wells
[7] = yeast TOR pathway reporter LAP4-GFP change – cell-based, cherry picks, flow cytometry, mother/daughter gates, confirmation (AID 2271;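 active = GFP response above 150% of the DMSO control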;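 note: ratio of sample to DMSO plate mean so 100% equals DMSO level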); conditions: S. cerevisiae LAP4-GFP strain, 3 h, at 10 µM, stronger effect = higher value, 100 means same as DMSO control
[8] = TOR pathway reporter MEP2-GFP, retest of hits – S. cerevisiae, flow cytometry GFP, cherry picks, confirmation (AID 2272);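 note: ratio of well signal to plate DMSO mean so 100% equals DMSO level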; conditions: S. cerevisiae MEP2-GFP strain, 3 h, at 10 µM, stronger effect = higher value
[9] = TOR pathway CIT2 reporter hit retest – S. cerevisiae, GFP fusion, cherry picks, mother/daughter gates, confirmation (AID 2274;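 active = GFP response above 150% of the DMSO level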); conditions: S. cerevisiae CIT2-GFP strain, flow cytometry, 3 h, at 10 µM, stronger effect = higher value
[10] = reduced mouse 2C T cell binding to pMHC/ICAM-1 vesicles – MLPCN validation set, flow cytometry, LFA-1/ICAM-1 modulator project, pilot screen (AID 2523;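 active = response below a set limit, under 55% cells CD8-positive and vesicle-bound, and CD8 cells' 90th-percentile brightness under 279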;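 for vesicle binding response: mean PE anti-B7-1 fluorescence of CD8+ cells relative to row control; 100% = QL9-loaded vesicles with DMSO vehicle in the same plate row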); conditions: 2C mouse CD8+ T cells, at 7 µM, stronger effect = lower value; double positive events: measured here: CD8+/vesicle+ event percentage
[11] = measured here: daughter cell gate
[12] = measured here: mother cell gate
[13] = measured here: daughter cell gate response
[14] = measured here: mother cell gate response

Row | SMILES | percent of DMSO control GFP [1] | GFP response vs DMSO [2] | percent response of DMSO control [3] | GFP response vs DMSO [4] | GFP response, % of DMSO [5] | GFP response vs DMSO [6] | GFP response vs DMSO [6, 11] | GFP response vs DMSO [6, 12] | GFP response relative to DMSO [7] | GFP response relative to DMSO [7, 13] | GFP response relative to DMSO [7, 14] | GFP response vs DMSO [8] | GFP response, % of DMSO [9] | GFP response, % of DMSO [9, 11] | GFP response, % of DMSO [9, 12] | double positive events [10] | vesicle binding response [10]
1 | O=C(/C=C/c1ccccc1)c1ccccc1 | 92.8% (inactive) | 139% (inactive) | 96.6% (inactive) | 79.8% (inactive) | 87.5% (inactive) | 98% (inactive) | 100% | 97.1% | 97.7% (inactive) | 96.5% | 94.6% | 104% (inactive) | 102% (inactive) | 106% | 99.1% | 68% | 126% (inactive)
2 | CCOc1cc(C=O)ccc1OCCSc1ccc(C)cc1 | 94.6% (inactive) | 103% (inactive) | 77.8% (inactive) | 168% (active) | 101% (inactive) | 92.9% (inactive) | 87.7% | 96.4% | 131% (inactive) | 122% | 137% | 116% (inactive) | 93.5% (inactive) | 92.7% | 93.3% | 60.1% | 185% (inactive)
3 | CN/C(=C/[N+](=O)[O-])NCCSCc1ccc(CN(C)C)o1 | 91.7% (inactive) | 150% (active) | 108% (inactive) | 83.6% (inactive) | 87.7% (inactive) | 100% (inactive) | 101% | 99.2% | 97.9% (inactive) | 97.6% | 96.1% | 107% (inactive) | 101% (inactive) | 105% | 99.7% | 64.5% | 123% (inactive)
4 | O=C(O)Cc1ccc(-c2ccccc2)cc1 | 89.4% (inactive) | 96.3% (inactive) | 65.4% (inactive) | 196% (active) | 76.9% (inactive) | 96.5% (inactive) | 93.3% | 95.9% | 115% (inactive) | 116% | 114% | 102% (inactive) | 102% (inactive) | 91.5% | 103% | 65.8% | 5570% (inactive)
5 | CC(C)CC(=O)Nc1ccc2oc(-c3ccncc3)nc2c1 | 92.2% (inactive) | 144% (active) | 103% (inactive) | 82.5% (inactive) | 83.8% (inactive) | 103% (inactive) | 99.8% | 104% | 98.7% (inactive) | 98.7% | 101% | 97.8% (inactive) | 108% (inactive) | 99.7% | 107% | 71.3% | 292% (inactive)
